# Screens (PubChem BioAssay)
# Hits are enriched below; roughly 19% of the tested compounds scored in any of these assays.
# Pf growth 48h: Primary qHTS for delayed death inhibitors of the malarial parasite plastid, 48 hour incubation | 5.9% of 310,000 active | AID 504832, 2011 | P. falciparum luciferase growth in erythrocytes, 48 h | Potency, µM (series often up to 28.7 µM), without a hit: at the top dose activity change, negative = inhibition, usual class: inhibitors; further: potency means the concentration at half of the fitted maximal effect; on the % scale 0 is the no-effect control and ±100 the full control effect
#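 Cell-based growth assay: transgenic P. falciparum expressing firefly luciferase, cultured in red cells within RPMI 1640 containing 0.5% w/v Albumax, 24 mM bicarbonate and gentamycin. A drop in luciferase activity indicates inhibition.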
# Cycloheximide cs: Cycloheximide Counterscreen for Small Molecule Inhibitors of Shiga Toxin; 12% of 300,000 active; cell reporter, cycloheximide protein synthesis inhibition counterscreen; max response, %; AID 2314, 2010; in the data active means max response mostly above about 13%, no sharp cut-off; inactive means mostly below about 14%; further: read at 38.3 µM for the half of the compounds with a filed dose; 0% is about no effect
# MARV entry inh: qHTS for inhibitors of binding or entry into cells for Marburg Virus. Marburg virus pseudotyped entry inhibition, cell reporter. 1.8% of 300,000 active. Potency, µM (series often up to 37.8 µM), inactives show top-dose activity change, negative = inhibition, hits mostly inhibitors; calls by dose curve; tested in HEK293 cells; further: potency means the concentration at half of the fitted maximal effect; on the % scale 0 is the no-effect control and ±100 the full control effect
# Lassa entry inh: qHTS for Inhibitors of binding or entry into cells for Lassa Virus | Potency, µM (titrated, usually from 37.9 µM), inactives show top-dose activity change, negative = inhibition, hits mostly inhibitors | Lassa virus pseudotype entry inhibition, cell reporter | 1.2% of 300,000 active; calls by dose curve; tested in HEK293 cells; further: potency means the concentration at half of the fitted maximal effect; on the % scale 0 is the no-effect control and ±100 the full control effect; nearly all actives have a fitted effect of over 50% in size
# Pf growth 96h: Primary qHTS for delayed death inhibitors of the malarial parasite plastid, 96 hour incubation; Potency, µM (titrated, usually from 28.7 µM), without a hit: at the top dose activity change, negative = inhibition, actives largely listed as inhibitors; 6.9% of 320,000 active; P. falciparum luciferase reporter growth, 96 h; further: potency means the concentration at half of the fitted maximal effect; on the % scale 0 is the no-effect control and ±100 the full control effect
#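 Plates of compound plus infected erythrocytes (2% hematocrit, 0.05% parasitemia final) incubate 96 hours, 37 C, 5% CO2. Detection reagent added; reduced luminescence from the parasites' luciferase reporter flags inhibition.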
# Shiga toxin inh: A qHTS for Small Molecule Inhibitors of Shiga Toxin; Vero cells, Shiga toxin protein synthesis inhibition reporter; inhibition, % at 38.7 µM; AID 2315, 2010; 9.2% of 290,000 active; in the data active means inhibition mostly above about 28%, no sharp cut-off; inactive means mostly below about 43%; further: 0% is about no effect
# Starred values were filed as active, the others as inactive; u = inconclusive; x = no result shown; + = active, no number; ! = not active in a repeat; [ ] = dose if it differs, or a comment. Unless noted, the call rests on the fitted dose curve; in most records, active means well fitted inhibition curve with a large enough effect; inconclusive means small, poorly fitted or top-dose-only effect, or another doubt; inactive means no such curve, though single readings can be large or run the other way.
SMILES,Pf growth 48h,Cycloheximide cs,MARV entry inh,Lassa entry inh,Pf growth 96h,Shiga toxin inh
CCOC(=O)c1cccc(NC(=O)N2Cc3ccccc3Oc3ncccc32)c1,x,x,u,-30%[46.1 µM],x,x
CCc1nnc(NC(=O)c2sc3nc4c(cc3c2N)CCCCCC4)s1,19%,13*,u,u,76%,59
O=C1CC(Nc2ccccc2)C(=O)N1Cc1ccccc1 (centres undefined),17%,-3,-1%[46.1 µM],-3%,x,-4
COc1ccccc1C(=O)NC1CCSc2ccccc21 (centres undefined),-24%,-1,-17%[46.1 µM],-4%[46.1 µM],u,-19
O=C(NCc1cccs1)C1CC(O)CN1C(=O)Nc1ccccc1 (centres undefined),17%,-5,u,21%[46.1 µM],-2%,-12
COCCNC(=O)Nc1ccc2nc(C)sc2c1,19%,13,u,6%,23%,64
COC(=O)c1cccnc1-n1c(=O)c2cccnc2n(CC(=O)Nc2ccc(C)cc2C)c1=O,x,x,8%[46.1 µM],-1%[46.1 µM],x,x
CCN(CC)S(=O)(=O)c1ccc2[nH]cc(C(=O)NCCN3CCCCCC3)c(=O)c2c1,1.9µM*,0,-12%,u,209%,3
CCC(C)C(=O)N1CCc2cc(-c3csc(N)n3)ccc21 (centres undefined),28%,52*,u,-3%,7%,65*
O=C(NCc1cccnc1)/C(=C\c1ccc(-c2ccc(Br)cc2)o1)S(=O)(=O)c1ccccc1,u,-12,u,13µM*,u,-15
CCNC(=S)NNC(=O)Cn1c(=O)c2c(ncn2CCOC)n(Cc2ccccc2)c1=O,-14%,-11,2%[46.1 µM],-2%,u,-6
Nc1ccccc1-c1ccc([N+](=O)[O-])cc1,x,x,5.6µM*,u,x,x
CC(C)(C)C1CCC(=NNC(=O)c2ccco2)CC1 (centres undefined),37%,70*,x,x,u,175*
O=C(CSc1nc2cc(S(=O)(=O)N3CCOCC3)ccc2o1)Nc1c(F)cccc1F,-18%,-2,u,-27%[46.1 µM],-5%,1
COc1cccc(CNC(=O)CSc2nc3ccc(C)cc3[nH]2)c1,-10%,17*,x,x,1%,33
CC1CN(C(=O)CCc2ccccc2)C(C)CN1C(=O)CCc1ccccc1 (centres undefined),0%,1,-10%,1%,u,-21
Cc1ccnc2ccc(-c3nc4ccccc4o3)cc12,140%,21*,u,30%,77%,55*
COc1ccc(-n2nc([N+](=O)[O-])c(=NCCc3cccc(C)c3)n2O)cc1,-12%,10,7%[46.1 µM],-17%,-13%,-1
CCCNC(=O)N1CCN(Cc2ccco2)CC1,8%,-3,6%[46.1 µM],16%[46.1 µM],8%,-16
COc1ccc(Cc2nnc(CCc3ccccc3)s2)cc1,4%,6,x,x,u,-4
CCS(=O)(=O)N1Cc2ccccc2CC1C(=O)Nc1ccc(OC)c(OC)c1 (centres undefined),-14%,-3,10%,1%,-7%,-9
O=c1[nH]c(=O)n(Cc2ccc(F)cc2)c(O)c1C=NCC1CCCO1 (centres undefined),3%,-1,3%,2%,119%,-18
CCOC(=O)c1cc2nc(Nc3ccc(OC)cc3)sc2s1,3%,14*,4%,-13%,11%,58*
CCSc1nnc(NC(=O)c2csc3c2CCCC3)s1,34%,0,u,-1%,51%,-4
O=C(Nc1ncc2c(n1)-c1ccccc1CC2)c1ccc(F)cc1,2%,-3,-23%,1%,2%,-7
SMILES,Pf growth 48h,Cycloheximide cs,MARV entry inh,Lassa entry inh,Pf growth 96h,Shiga toxin inh
Cc1ccn2cc(-c3cccc(S(=O)(=O)N4CCCC4)c3)nc2c1,9%,19*,u,u,15%,98
COc1ccccc1NC(=O)COc1ccc(/C=N/NC(=O)c2cccnc2)cc1,7%,7,x,x,31%,-12
COc1ccc(-n2nc3c(c2NC(=O)c2ccc4c(c2)OCO4)CS(=O)(=O)C3)cc1,u,11,x,x,55%,-3
CCN(CC)C(=O)CSc1nc2c(sc(=S)n2Cc2ccco2)c(=O)n1-c1ccccc1,u,-2,u,-18%,7.4µM*,-11
O=C(NNC(=S)NC1CCCCC1)c1sc2ccccc2c1Cl,20%,10*,1%,-9%,-15%,27
O=C(CN(Cc1ccco1)S(=O)(=O)c1cccs1)Nc1ccccc1C(F)(F)F,-6%,24*,u,4%,u,42*
COc1ccc(OC)c(Nc2nc(-c3sc(N)nc3C)cs2)c1,15µM*,-3,-24%,-10%,x,-8
CC(C)c1nc(NCCN2CCOCC2)c(C#N)c2c1COC(C)(C)C2,u,-3,-7%[46.1 µM],6%,49%,-11
Cc1ccc(-c2ccc(/C=C/C(=O)c3ccccc3)o2)cc1,42%,26*,20%,u,3%,28
Cc1sc2c(c1C)C(c1ccc(C(C)(C)C)cc1)=NCC(=O)N2CC(=O)Nc1nccs1,u,-2,u,u,10µM*,-11
Cc1ccc(-n2c(C)nc3c(cnn3-c3ccccc3)c2=O)cc1,x,x,x,8%[46.1 µM],x,x
CCOC(=O)C1(CCCc2ccccc2)CCN(C(=O)CCc2cnccn2)CC1,u,12,u,u,u,10
CCCc1[nH]n(-c2ccc(F)cc2)c(=O)c1C=Nc1ccc(C)cc1,14%,8,1%,14%,2%,-4
O=C(Nc1ccc2c(c1)OCCO2)C(=S)NCc1ccccc1,287%,49*,14%,25%,46%,82*
O=C(NCC1CCCCC1)C1CCC(=O)N(CCc2cccc(F)c2)C1 (centres undefined),14%,1,-20%[46.1 µM],-5%[46.1 µM],2%,21
O=C1CNC(=O)/C1=C\N1CCCCC1,-8%,-2,u,9%,x,24
CCc1ccccc1N1C(=O)N(CC(=O)c2ccc(OC)cc2)c2ccccc2S1(=O)=O,x,x,x,-18%[46.1 µM],x,x
COC(=O)Cn1nnc2c(cnn2-c2ccccc2)c1=O,20%,25*,1%,-16%,64%,53
O=C(c1ccc(Br)s1)N1CCc2ccccc2C1,46%,49*,x,x,37%,152*
Cc1nc2ccc(NC(=O)NCc3ccco3)cc2s1,89%,43*,u,61%[14.3 µM],x,56*
C=CCN1CCc2nc(N)sc2CC1,-13%,-9,-1%,4%,6.7µM*!,-5
Cc1ccc(NC(=O)c2ccccc2-c2ccccc2C(=O)O)cc1,-3%,-4,u,4%,-14%,-4
Cc1ccc(NC(=O)C2CCN(C(=O)N3CCOc4ccccc43)CC2)cc1,u,2,x,x,13µM*,2
Cc1onc(-c2ccccc2)c1C(=O)OCC(=O)NC(C)c1ccc(Cl)cc1 (centres undefined),15µM*,x,x,x,u,x
COc1ccc(OC)c(/C=N/N=C2\SCC(=O)N2Cc2ccco2)c1,-7%,18*,2%,-11%,-1%,2
O=C(N/N=C/c1cn(-c2ccccc2)nc1-c1ccccc1)c1ccco1,3.3µM*,21*,-30%,-7%,37%,42*
